# In PubChem BioAssay (EPA / NIEHS):
# Inconclusive results are not listed. Calls of active or inactive are those of the source. The calls were made as follows: active = hit-call score of the fitted dose curve at least 0.9, where 1 is the maximum; inconclusive = response in the unintended direction; inactive = score below 0.9.
# Read-out: Cytochrome P450 3A4 (Homo sapiens) (UniProt P08684)
# Assay: CLD_CYP3A4_6hr: CellzDirect (CLD) Gene Expression Assay for xenobiotic metabolism (CYP3A4) at 6 hours (AID 2283680)
# Protocol: CLD_6hr is a cell-based, multiplexed-readout assay that uses hepatocyte, a human liver primary cell, with measurements taken at 6 hours after chemical dosing in a 96-well plate.CLD_CYP3A4_6hr is one of 16 assay component(s) measured or calculated from the CLD_6hr assay. It is designed to make measurements of mRNA induction, a form of inducible reporter, as detected with chemiluminescence signals by Quantitative Nuclease Protection Assay (qNPA) technology.Data from the assay component CLD_CYP3A4_6hr was analyzed at the endpoint, CLD_CYP3A4_6hr, in the positive analysis fitting direction relative to DMSO as the negative control and baseline of activity. Using a type of inducible reporter, gain-of-signal activity can be used to understand changes in the reporter gene as they relate to the gene CYP3A4. Furthermore, this assay endpoint can be referred to as a primary readout. To generalize the intended target to other relatable targets, this assay endpoint is annotated to the cyp intended target family, where subfamily is xenobiotic metabolism.
# Human hepatocyte cultures were treated daily for two consecutive days with fresh dosing solutions containing appropriate concentrations of the 320 ToxCast chemicals (chemical identities were blinded to CellzDirect and other ToxCast collaborators), vehicle control (0.2% DMSO), and positive control inducers as summarized in Table 1. Due to the large number of treatment groups and chemicals examined, the ToxCast chemicals were divided into two groups (spanning two independent cultures of hepatocytes from separate donor preparations (Hu778: ToxCast plates 1 and 2; Hu776: ToxCast plates 3 and 4). Each preparation of human hepatocyte cultures was treated with respective vehicle control, medium only control, set of six positive controls/reference chemicals for the five hepatic receptor pathways, and a subset of eight of the ToxCast chemicals (indoxacarb, pyrithiobac-sodium, norflurazon, cyhalofop-butyl, methomyl, thiram, acetochlor, and propiconazole). These replicate data, coupled with internal replicates designed within the blinded ToxCast chemical library, provided additional data to evaluate interindividual differences between hepatocyte preparations and their potential impact on chemical profiles.Cell morphology and integrity were evaluated using phase-contrast microscopy as an indicator of hepatocyte cell health (Tyson & Green, 1987). Cultures for each treatment group (i.e., media, vehicle [0.2% DMSO], positive control inducers [multiple concentrations], and the ToxCast chemicals [multiple concentrations]) were observed and cell morphology was assessed relative to vehicle control cultures at each harvest time point (0, 6, 24, or 48 h). […] Images were evaluated at the conclusion of the study to assess changes in cell integrity and account for the effects of chemical exposure on uncharacteristic changes in concentration-dependent gene expression profiles. The results from these determinations of apparent cytotoxicity were annotated (yes/no) alongside the corresponding qNPA data for reference.At the conclusion of each treatment period, hepatocyte cultures (96-well) were washed with 1 volume of HBSS, lysed by addition of 25 ul ArrayPlate lysis buffer (HTG, Tucson, AZ), and 70 ul/well of Denaturation Oil, denatured by incubation at 95C for 10 min, and frozen at approximately -70C until analysis by nuclease protection assay (qNPA) (Roberts et al., 2007). For qNPA analysis, cell lysates were thawed at 50C for approximately 30 min, qNPA probes were added, and samples were incubated at 95C for 10 min to begin the detection process by denaturing the target RNA, dissociating the duplexes and secondary structure hybridization. At the conclusion of the hybridization period, S1 nuclease reagent was added to each sample to digest all nonprotected nucleotides at 50C for 60-90 min. […]
# Chain of Cytochrome P450 3A4 (Homo sapiens) (P08684 whole entry, looked up): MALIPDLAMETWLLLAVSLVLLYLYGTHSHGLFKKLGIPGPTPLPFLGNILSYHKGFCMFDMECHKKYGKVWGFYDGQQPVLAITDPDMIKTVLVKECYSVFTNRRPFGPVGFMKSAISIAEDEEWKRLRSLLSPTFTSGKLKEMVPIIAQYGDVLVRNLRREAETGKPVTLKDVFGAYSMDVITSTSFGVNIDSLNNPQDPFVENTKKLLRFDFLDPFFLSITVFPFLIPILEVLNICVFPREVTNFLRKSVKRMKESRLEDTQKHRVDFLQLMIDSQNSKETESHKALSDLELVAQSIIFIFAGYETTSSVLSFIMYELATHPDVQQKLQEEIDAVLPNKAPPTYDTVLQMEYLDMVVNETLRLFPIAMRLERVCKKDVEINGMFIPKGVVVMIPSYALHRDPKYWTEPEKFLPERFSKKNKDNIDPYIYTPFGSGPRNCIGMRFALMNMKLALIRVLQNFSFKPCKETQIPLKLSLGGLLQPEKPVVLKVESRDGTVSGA
Structure (SMILES),outcome,AC50
CC(C)=CC1C(C(=O)OCN2C(=O)C3=C(CCCC3)C2=O)C1(C)C (stereo not given),inactive,
CNc1cnn(-c2cccc(C(F)(F)F)c2)c(=O)c1Cl,inactive,
CN(C)NC(=O)CCC(=O)O,inactive,
CCCCSP(=O)(SCCCC)SCCCC,inactive,
O=[N+]([O-])c1cc(C(F)(F)F)c(Cl)c([N+](=O)[O-])c1Nc1ncc(C(F)(F)F)cc1Cl,inactive,
CON=C(C(=O)OC)c1ccccc1CON=C(C)c1cccc(C(F)(F)F)c1,inactive,
Nc1c(Cl)cc([N+](=O)[O-])cc1Cl,inactive,
CCCCOC(=O)[C@@H](C)Oc1ccc(Oc2ccc(C#N)cc2F)cc1,inactive,
CCOP(=O)(NC(C)C)Oc1ccc(SC)c(C)c1 (stereo not given),inactive,
CC[C@H](C)[C@H]1O[C@]2(C=C[C@@H]1C)C[C@@H]1C[C@@H](C/C=C(\C)[C@@H](O[C@H]3C[C@H](OC)[C@@H](O[C@H]4C[C@H](OC)[C@@H](NC)[C@H](C)O4)[C@H](C)O3)[C@@H](C)/C=C/C=C3\CO[C@@H]4[C@H](O)C(C)=C[C@@H](C(=O)O1)[C@]34O)O2,inactive,
CCc1cccc(C)c1N(C(=O)CCl)C(C)COC (stereo not given),,477 nM (active)
CSc1nnc(C(C)(C)C)c(=O)n1N,inactive,
S=C1NCCN1,inactive,
CCOP(=S)(OCC)Oc1ccc([N+](=O)[O-])cc1,,2200 nM (active)
CC(C)N(C(=O)SCC(Cl)=C(Cl)Cl)C(C)C,inactive,
Cc1nn(-c2cc(NS(C)(=O)=O)c(Cl)cc2Cl)c(=O)n1C(F)F,,1620 nM (active)
CCc1cccc(CC)c1N(COC)C(=O)CCl,,1930 nM (active)
Cc1cc(C2CC2)nc(Nc2ccccc2)n1,inactive,
COP(=O)(NC(C)=O)SC (stereo not given),inactive,
C[N+]1(C)CCCCC1,inactive,

Structure (SMILES),outcome,AC50
CCOP(=S)(OCC)OC(Cl)C(Cl)(Cl)Cl (stereo not given),,10500 nM (active)
CCOP(=S)(OCC)Oc1cc(C)nc(C(C)C)n1,inactive,
CCCCOC(=O)c1ccccc1C(=O)O,inactive,
O=c1ccc(=O)[nH][nH]1,inactive,
CSc1nc(NC(C)C)nc(NC(C)C)n1,inactive,
CC(=NC#N)N(C)Cc1ccc(Cl)nc1,inactive,
CNC(=O)Oc1cccc2c1OC(C)(C)O2,inactive,
CCCOCC(=Nc1ccc(Cl)cc1C(F)(F)F)n1ccnc1,inactive,
CC1(C(=O)Nc2ccc(O)c(Cl)c2Cl)CCCCC1,inactive,
CCOP(=S)(Oc1cnc(C(C)(C)C)nc1)OC(C)C (stereo not given),,1890 nM (active)
CCOP(=O)(OCC)Oc1cc(C)nc(C(C)C)n1,inactive,
COc1cccc(C(=O)NN(C(=O)c2cc(C)cc(C)c2)C(C)(C)C)c1C,,886 nM (active)
CCCSP(=O)(OCC)Oc1ccc(Br)cc1Cl (stereo not given),,3520 nM (active)
Cc1ccn2nc(S(=O)(=O)Nc3c(F)cccc3F)nc2n1,inactive,
CN(C)C(=O)Nc1cccc(C(F)(F)F)c1,inactive,
CCCCN(CC)c1c([N+](=O)[O-])cc(C(F)(F)F)cc1[N+](=O)[O-],inactive,
CSC1=N[C@@](C)(c2ccccc2)C(=O)N1Nc1ccccc1,inactive,
CCCSP(=O)(OCC)SCCC,inactive,
CCc1cnc(C2=NC(C)(C(C)C)C(=O)N2)c(C(=O)O)c1 (stereo not given),inactive,
CCOC(=O)COc1cc(-c2nn(C)c(OC(F)F)c2Cl)c(F)cc1Cl,,3970 nM (active)
